# Columns and labels:
# [1] = molecular target: Homeodomain-interacting protein kinase 3 (Homo sapiens) (UniProt Q9H422); conditions: at 10 µM
# [2] = molecular target: T1, Serine/threonine-protein kinase haspin (Homo sapiens) (UniProt Q8TF76); conditions: at 1 µM
# T1 sequence (whole entry): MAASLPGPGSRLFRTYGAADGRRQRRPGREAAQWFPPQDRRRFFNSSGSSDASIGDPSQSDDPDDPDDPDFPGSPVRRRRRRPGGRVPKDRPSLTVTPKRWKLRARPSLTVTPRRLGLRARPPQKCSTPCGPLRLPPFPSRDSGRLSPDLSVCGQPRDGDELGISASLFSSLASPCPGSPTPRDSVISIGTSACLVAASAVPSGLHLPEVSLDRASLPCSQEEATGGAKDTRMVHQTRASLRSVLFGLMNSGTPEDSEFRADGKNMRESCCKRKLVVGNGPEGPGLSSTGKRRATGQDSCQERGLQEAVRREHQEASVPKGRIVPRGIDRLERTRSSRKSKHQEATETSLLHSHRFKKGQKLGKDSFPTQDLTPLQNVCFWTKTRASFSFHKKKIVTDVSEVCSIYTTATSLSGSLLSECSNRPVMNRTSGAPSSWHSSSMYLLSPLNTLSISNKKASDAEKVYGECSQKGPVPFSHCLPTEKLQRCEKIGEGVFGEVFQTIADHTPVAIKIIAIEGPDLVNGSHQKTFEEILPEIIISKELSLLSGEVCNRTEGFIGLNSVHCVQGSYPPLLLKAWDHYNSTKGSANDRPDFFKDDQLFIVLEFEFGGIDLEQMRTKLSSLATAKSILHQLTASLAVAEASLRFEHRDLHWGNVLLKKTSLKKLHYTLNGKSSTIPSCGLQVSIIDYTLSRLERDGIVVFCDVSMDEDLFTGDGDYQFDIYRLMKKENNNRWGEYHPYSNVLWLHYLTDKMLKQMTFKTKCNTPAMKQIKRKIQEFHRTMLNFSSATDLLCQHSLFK
# [3] = molecular target: T1, Serine/threonine-protein kinase haspin (Homo sapiens); conditions: at 10 µM
# [4] = molecular target: Tyrosine-protein kinase HCK (Homo sapiens) (UniProt P08631); conditions: at 1 µM
# [5] = molecular target: Tyrosine-protein kinase HCK (Homo sapiens) (UniProt P08631); conditions: at 10 µM
# [6] = molecular target: Tyrosine-protein kinase HCK (Homo sapiens) (UniProt P08631); conditions: at 1 µM; remark: listed apart in the source
# [7] = molecular target: Tyrosine-protein kinase HCK (Homo sapiens) (UniProt P08631); conditions: at 10 µM; remark: listed apart in the source
# [8] = molecular target: Insulin-like growth factor 1 receptor (Homo sapiens) (UniProt P08069); conditions: at 1 µM
# [9] = molecular target: Insulin-like growth factor 1 receptor (Homo sapiens) (UniProt P08069); conditions: at 10 µM
# [10] = molecular target: T2, Protein kinase C zeta type (Homo sapiens) (UniProt Q05513); conditions: at 10 µM
# T2 sequence (whole entry): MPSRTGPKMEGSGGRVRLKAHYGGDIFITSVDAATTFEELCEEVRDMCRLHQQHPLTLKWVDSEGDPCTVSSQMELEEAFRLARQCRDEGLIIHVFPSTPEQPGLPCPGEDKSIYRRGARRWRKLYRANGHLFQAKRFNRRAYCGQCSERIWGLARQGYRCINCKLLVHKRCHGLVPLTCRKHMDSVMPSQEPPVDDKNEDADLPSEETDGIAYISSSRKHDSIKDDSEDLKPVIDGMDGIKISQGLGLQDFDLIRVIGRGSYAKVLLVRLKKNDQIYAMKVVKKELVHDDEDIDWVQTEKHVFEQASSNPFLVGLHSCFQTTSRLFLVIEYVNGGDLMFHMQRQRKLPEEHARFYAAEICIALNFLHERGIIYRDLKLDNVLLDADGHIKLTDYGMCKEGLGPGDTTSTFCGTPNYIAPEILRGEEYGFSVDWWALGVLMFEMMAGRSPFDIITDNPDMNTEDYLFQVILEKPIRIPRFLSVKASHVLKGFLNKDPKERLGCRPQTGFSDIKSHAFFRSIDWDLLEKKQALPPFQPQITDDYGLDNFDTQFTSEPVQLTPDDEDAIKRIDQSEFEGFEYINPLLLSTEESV
# Chain of Homeodomain-interacting protein kinase 3 (Homo sapiens) (Q9H422 whole entry, looked up): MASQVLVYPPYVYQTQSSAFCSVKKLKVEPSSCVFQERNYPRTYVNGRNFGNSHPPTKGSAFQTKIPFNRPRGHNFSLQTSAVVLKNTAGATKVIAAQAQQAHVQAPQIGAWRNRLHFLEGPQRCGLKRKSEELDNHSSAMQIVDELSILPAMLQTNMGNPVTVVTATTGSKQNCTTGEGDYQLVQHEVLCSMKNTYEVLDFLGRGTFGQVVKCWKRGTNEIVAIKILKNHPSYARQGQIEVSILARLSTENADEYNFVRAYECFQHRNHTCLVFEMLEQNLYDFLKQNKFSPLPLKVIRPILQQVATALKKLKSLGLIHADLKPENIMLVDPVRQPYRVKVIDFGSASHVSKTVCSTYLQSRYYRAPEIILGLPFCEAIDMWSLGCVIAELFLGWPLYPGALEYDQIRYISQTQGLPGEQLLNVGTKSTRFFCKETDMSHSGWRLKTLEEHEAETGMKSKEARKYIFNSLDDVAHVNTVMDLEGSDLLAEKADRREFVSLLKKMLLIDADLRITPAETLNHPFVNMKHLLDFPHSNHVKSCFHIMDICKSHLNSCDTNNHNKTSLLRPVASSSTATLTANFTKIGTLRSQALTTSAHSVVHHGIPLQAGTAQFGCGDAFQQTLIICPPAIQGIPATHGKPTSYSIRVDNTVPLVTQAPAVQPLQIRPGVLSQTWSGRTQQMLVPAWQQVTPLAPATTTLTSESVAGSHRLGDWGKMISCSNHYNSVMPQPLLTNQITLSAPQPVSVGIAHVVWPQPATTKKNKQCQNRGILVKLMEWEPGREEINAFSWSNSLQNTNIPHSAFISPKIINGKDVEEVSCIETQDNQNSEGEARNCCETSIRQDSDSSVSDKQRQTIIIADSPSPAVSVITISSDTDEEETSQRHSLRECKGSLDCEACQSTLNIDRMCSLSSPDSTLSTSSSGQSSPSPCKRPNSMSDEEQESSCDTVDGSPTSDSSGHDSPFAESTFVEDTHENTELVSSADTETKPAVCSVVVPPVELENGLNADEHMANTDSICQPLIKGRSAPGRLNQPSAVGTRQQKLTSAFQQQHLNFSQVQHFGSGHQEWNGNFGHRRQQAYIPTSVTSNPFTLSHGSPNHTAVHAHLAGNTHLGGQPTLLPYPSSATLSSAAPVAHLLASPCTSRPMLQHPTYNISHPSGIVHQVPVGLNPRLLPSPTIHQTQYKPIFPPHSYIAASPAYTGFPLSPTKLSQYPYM
# Chain of Insulin-like growth factor 1 receptor (Homo sapiens) (P08069 31-736 limits assumed): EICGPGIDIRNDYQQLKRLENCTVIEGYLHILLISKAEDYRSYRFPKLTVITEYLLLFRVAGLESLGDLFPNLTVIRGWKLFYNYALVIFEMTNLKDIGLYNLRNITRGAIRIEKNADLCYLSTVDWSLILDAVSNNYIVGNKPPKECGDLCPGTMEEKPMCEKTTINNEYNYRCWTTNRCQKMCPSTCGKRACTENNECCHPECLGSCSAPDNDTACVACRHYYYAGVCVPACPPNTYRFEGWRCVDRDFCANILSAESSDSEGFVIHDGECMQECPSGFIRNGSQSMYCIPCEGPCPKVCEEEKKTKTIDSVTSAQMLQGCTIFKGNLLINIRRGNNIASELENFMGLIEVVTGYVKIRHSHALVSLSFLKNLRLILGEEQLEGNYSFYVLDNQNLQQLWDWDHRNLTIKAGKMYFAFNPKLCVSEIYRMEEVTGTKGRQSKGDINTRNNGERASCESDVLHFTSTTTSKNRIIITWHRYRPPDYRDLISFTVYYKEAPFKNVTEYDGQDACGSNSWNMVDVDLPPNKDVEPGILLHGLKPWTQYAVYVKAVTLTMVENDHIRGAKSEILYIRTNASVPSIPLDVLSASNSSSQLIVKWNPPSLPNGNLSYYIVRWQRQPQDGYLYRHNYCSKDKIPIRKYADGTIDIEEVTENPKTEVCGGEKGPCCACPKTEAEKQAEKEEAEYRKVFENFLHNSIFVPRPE
# Chain of Insulin-like growth factor 1 receptor (Homo sapiens) (P08069 741-1367 limits assumed): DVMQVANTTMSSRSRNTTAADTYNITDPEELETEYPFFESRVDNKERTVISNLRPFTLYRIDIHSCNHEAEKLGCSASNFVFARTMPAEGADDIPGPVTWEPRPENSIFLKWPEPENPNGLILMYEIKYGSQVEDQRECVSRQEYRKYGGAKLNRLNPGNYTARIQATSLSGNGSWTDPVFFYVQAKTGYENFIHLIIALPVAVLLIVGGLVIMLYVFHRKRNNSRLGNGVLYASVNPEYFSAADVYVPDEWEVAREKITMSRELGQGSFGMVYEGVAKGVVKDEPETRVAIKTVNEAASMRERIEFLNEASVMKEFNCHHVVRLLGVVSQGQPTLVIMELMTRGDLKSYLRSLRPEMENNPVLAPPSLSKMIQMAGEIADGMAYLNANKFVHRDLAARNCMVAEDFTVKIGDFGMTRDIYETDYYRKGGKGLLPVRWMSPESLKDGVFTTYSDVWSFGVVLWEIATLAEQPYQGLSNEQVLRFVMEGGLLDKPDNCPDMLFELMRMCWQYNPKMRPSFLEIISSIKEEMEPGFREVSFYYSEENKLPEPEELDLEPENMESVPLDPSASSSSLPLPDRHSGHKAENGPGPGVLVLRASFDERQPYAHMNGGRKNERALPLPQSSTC
# Chain of Tyrosine-protein kinase HCK (Homo sapiens) (P08631 2-526 limits assumed): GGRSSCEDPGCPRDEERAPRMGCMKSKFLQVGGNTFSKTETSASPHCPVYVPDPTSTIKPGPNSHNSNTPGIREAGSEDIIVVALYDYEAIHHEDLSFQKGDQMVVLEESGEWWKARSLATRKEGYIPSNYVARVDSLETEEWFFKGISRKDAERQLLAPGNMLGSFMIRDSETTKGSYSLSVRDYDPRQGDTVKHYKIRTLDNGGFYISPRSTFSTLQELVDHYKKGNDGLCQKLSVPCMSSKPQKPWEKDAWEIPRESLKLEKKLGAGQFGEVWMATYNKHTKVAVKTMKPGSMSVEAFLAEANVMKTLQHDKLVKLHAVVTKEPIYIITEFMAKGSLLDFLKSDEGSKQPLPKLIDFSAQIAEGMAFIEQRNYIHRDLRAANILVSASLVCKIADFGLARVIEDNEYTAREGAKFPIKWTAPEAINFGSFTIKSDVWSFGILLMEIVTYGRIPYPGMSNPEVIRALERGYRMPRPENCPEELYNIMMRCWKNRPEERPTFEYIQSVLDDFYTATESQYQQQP
SMILES,residual activity [1] [%],residual activity [2] [%],residual activity [3] [%],residual activity [4] [%],residual activity [5] [%],residual activity [6] [%],residual activity [7] [%],residual activity [8] [%],residual activity [9] [%],residual activity [10] [%]
O=C1NC(=O)/C(=C/c2ccc3c(c2)OC(F)(F)O3)S1,88,78,67,60,46,115,94,98,130,111
Cc1ccc(S(=O)(=O)/C=C/C#N)cc1,98,94,102,87,82,98,97,75,107,96
CC#CC(=O)Nc1cc2c(Nc3ccc(F)c(Cl)c3)ncnc2cn1,95,119,98,85,88,95,88,147,86,103
N#CCCc1ccc2c(c1)-c1[nH]c3ccc([N+](=O)[O-])cc3c1CC(=O)N2,–,–,74,30,6,27,16,117,144,41
CN(C)CCCn1cc(C2=C(c3c[nH]c4ccccc34)C(=O)NC2=O)c2ccccc21,35,43,12,74,54,113,84,127,–,16
CO[C@H]1C[C@@H]2CC[C@@H](C)[C@@](O)(O2)C(=O)C(=O)N2CCCC[C@H]2C(=O)O[C@H]([C@H](C)C[C@@H]2CC[C@@H](O)[C@H](OC)C2)CC(=O)[C@H](C)/C=C(\C)[C@@H](O)[C@@H](OC)C(=O)[C@H](C)C[C@H](C)/C=C/C=C/C=C/1C,110,86,106,73,81,99,87,123,112,112
COc1cc2ncnc(N3CCN(C(=O)Nc4ccc(Oc5ccccc5)cc4)CC3)c2cc1OC,102,79,82,79,71,91,85,–,–,116
O=[N+]([O-])c1ccc(-c2nc(-c3ccc(F)cc3)c(-c3ccncc3)[nH]2)cc1,109,86,77,77,29,97,97,114,141,103
O=C1Nc2ccc(Br)cc2/C1=C\c1cc2c([nH]1)CCCC2,76,–,–,59,52,–,–,–,128,102
CC(=O)O/N=C1\C(=C2\C(=O)Nc3cc(Br)ccc32)Nc2ccccc21,76,93,74,22,9,3,-1,142,110,95
O=C(Nc1cccc(Nc2nccc(Nc3cccc(C(F)(F)F)c3)n2)c1)C1CC1,103,71,32,42,7,78,78,51,6,116
C[C@@H](N)[C@H]1CC[C@H](C(=O)Nc2ccncc2)CC1,95,109,97,–,94,91,97,111,109,76
c1ccc(-c2n[nH]cc2-c2ccnc3ccccc23)nc1,98,71,49,86,72,100,69,131,133,123
CNc1cc2c(Nc3cccc(Br)c3)ncnc2cn1,96,109,53,68,30,62,50,118,109,118
COc1ccc(C(=O)Nc2sc3c(c2C(N)=O)CCCC3)cc1OC,97,109,93,66,70,95,94,115,74,109
CCOc1cc2ncnc(Nc3cccc(Br)c3)c2cc1OCC,92,97,66,34,6,17,4,89,106,69
N#Cc1cnc2cnc(NCc3cccnc3)cc2c1Nc1ccc(F)c(Cl)c1,–,102,67,17,12,–,91,97,–,94
Oc1n[nH]c2nnc(-c3c(-c4ccccc4)nn4ccccc34)cc12,97,114,106,75,67,92,80,67,37,104

# Source: ChEMBL document CHEMBL2218924, “A broad activity screen in support of a chemogenomic map for kinase signalling research and drug discovery” (Biochem J, 2013)
